Compounds with a hit are over-represented: about 27% of the library has one in this group of screens.
CYP2C19 inh = human CYP2C19 inhibition; AID 778; 96,000 tested, 21% active; inhibition, % at 5 µM; CYP2C19 Supersomes, luciferin-H EGE luminescence, 30 min; P33261;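 active means CYP2C19 inhibition above a set limit at 5 µM in the primary screen, cut at about 50% in these data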
Target sequence (P33261 whole entry, looked up): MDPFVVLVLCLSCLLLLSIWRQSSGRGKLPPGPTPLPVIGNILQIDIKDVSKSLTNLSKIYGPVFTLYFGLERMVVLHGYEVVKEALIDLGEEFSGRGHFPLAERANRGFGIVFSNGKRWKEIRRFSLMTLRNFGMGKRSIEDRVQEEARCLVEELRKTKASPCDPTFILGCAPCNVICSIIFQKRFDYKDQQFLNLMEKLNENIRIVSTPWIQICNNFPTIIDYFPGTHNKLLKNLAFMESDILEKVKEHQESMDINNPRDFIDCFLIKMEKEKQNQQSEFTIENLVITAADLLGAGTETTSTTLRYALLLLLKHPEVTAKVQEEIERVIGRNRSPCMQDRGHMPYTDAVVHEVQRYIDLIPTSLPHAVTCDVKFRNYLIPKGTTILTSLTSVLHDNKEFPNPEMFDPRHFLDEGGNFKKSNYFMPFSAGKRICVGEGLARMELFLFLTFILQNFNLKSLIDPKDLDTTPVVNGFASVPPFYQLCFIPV
Cav3 T inh = human Cav3.2 channel inhibition, primary screen. Cav3.2-expressing cells, Fluo-4 calcium fluorescence FDSS; stronger effect = lower value. B-score at 10 µM. 100,000 tested, 4% active. AID 449739;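 active means single-dose well whose peak fluorescence ratio is a statistical outlier from its plate by either plate-standardised score or position-corrected B-score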
CYP2C9 act = increases human cytochrome P450 2C9 activity; P11712; recombinant CYP2C9, luciferin-H conversion, luminescence; stronger effect = higher value; factor 1 = untreated enzyme, 0 = blocked; activation factor at 5 µM; 96,000 tested, 1.4% active; AID 1024;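 active means activation factor of 2 or more for CYP2C9 at a 5 µM dose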
CYP2C9 inhib = inhibitors of human CYP2C9; 96,000 tested, 20% active; AID 777; inhibition, % at 5 µM; CYP2C9 Supersomes, luciferin-H conversion, luminescence; P11712;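 active means blocking of liver enzyme CYP2C9 beyond about 50% at 5 µM, limit read from the data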
CYP2C19 act = cytochrome P450 2C19 (human) activation; P33261; AID 1025; recombinant CYP2C19, luciferin-H EGE luminescence; stronger effect = higher value; 0 = fully inhibited enzyme, 1 = untreated enzyme; 96,000 tested, under 10 active; activation factor at 5 µM;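 active means activation factor of at least 2 at 5 µM in the primary screen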
A number is an active result.

How did Clc1ccc(C(c2nnnn2C2CCCCC2)N(Cc2cccnc2)Cc2ccco2)cc1 (stereo not given) do in these assays?
Cav3 T inh: -3.85

What do the screens show for `COC(=O)c1cc(-c2cccc(OC)c2)n[nH]1`?
CYP2C19 inh: 69.5; Cav3 T inh: inactive; CYP2C9 act: inactive; CYP2C9 inhib: inactive; CYP2C19 act: inactive

How did CCOC(=O)C1CCCN(C(=O)c2ccc(C)cc2O)C1 (stereo not given) do in these assays?
CYP2C19 inh: 81.2; Cav3 T inh: inactive; CYP2C9 act: inactive; CYP2C9 inhib: inactive; CYP2C19 act: inactive

What do the screens show for `O=C(NC1(C(F)(F)F)Oc2ccccc2O1)N1CCCC1`?
CYP2C19 inh: inactive; Cav3 T inh: inactive; CYP2C9 act: inactive; CYP2C9 inhib: inactive; CYP2C19 act: inactive

What do the screens show for `COc1ccc(OCCC(=O)OCC(=O)NC(=O)NC(C)(C)C)cc1`?
CYP2C19 inh: 84; Cav3 T inh: inactive; CYP2C9 act: inactive; CYP2C9 inhib: 83; CYP2C19 act: inactive

What do the screens show for `Cc1ccccc1CN(c1ccc(C(=O)Nc2cccnc2)cc1)S(C)(=O)=O`?
CYP2C19 inh: 98.5; Cav3 T inh: inactive; CYP2C9 act: inactive; CYP2C9 inhib: 95.9; CYP2C19 act: inactive

Results for CCOC(=O)C1=C(C)Nc2ncnn2C1/C=C/c1ccccc1 (stereo not given) ?
CYP2C19 inh: 57; Cav3 T inh: inactive; CYP2C9 act: inactive; CYP2C9 inhib: 63; CYP2C19 act: inactive

How did CCOC(=O)N1CCN(C(=O)c2cccn3c(=O)c4cc(Cl)ccc4nc23)CC1 do in these assays?
CYP2C19 inh: inactive; Cav3 T inh: inactive; CYP2C9 act: inactive; CYP2C9 inhib: inactive; CYP2C19 act: inactive

How did CCCCCC(=O)N1CCN(CCN=CC2=C(O)CC(c3cccs3)CC2=O)CC1 (stereo not given) do in these assays?
CYP2C19 inh: inactive; Cav3 T inh: inactive; CYP2C9 act: inactive; CYP2C9 inhib: inactive; CYP2C19 act: inactive

How did Cc1ccc(N=C2C(=S)N(c3ccc(C)cc3)C(=N)N2/N=C/c2ccc(Cl)cc2)cc1 do in these assays?
Cav3 T inh: inactive

How did COc1ccc(-c2cc3ccc(OCc4nn[nH]n4)cc3oc2=O)cc1OC do in these assays?
CYP2C19 inh: inactive; Cav3 T inh: inactive; CYP2C9 act: inactive; CYP2C9 inhib: 58.9; CYP2C19 act: inactive

What do the screens show for `CNC(=O)c1[nH]cnc1C(=O)N[C@@H](C)C(=O)OC(C)(C)C`?
Cav3 T inh: inactive

How did O=c1[nH]cnc2scc(-c3ccc(-c4ccccc4)cc3)c12 do in these assays?
CYP2C19 inh: inactive; Cav3 T inh: inactive; CYP2C9 act: inactive; CYP2C9 inhib: inactive; CYP2C19 act: inactive

Results for Cc1ccnc(SCCn2c(N3CC(C)CC(C)C3)nc3c2c(=O)n(C)c(=O)n3C)n1 (stereo not given) ?
CYP2C19 inh: inactive; Cav3 T inh: inactive; CYP2C9 act: inactive; CYP2C9 inhib: inactive; CYP2C19 act: inactive

Results for CC[C@H](C)[C@@H](C(=O)N1CCNCC1)n1cc([C@@H](N)CO)nn1 ?
Cav3 T inh: inactive

How did COc1ccc(CNC(=O)Nc2cccc(C)c2)cc1 do in these assays?
CYP2C19 inh: inactive; Cav3 T inh: inactive; CYP2C9 act: inactive; CYP2C9 inhib: inactive; CYP2C19 act: inactive

How did Cc1nnc(SCC(=O)Nc2cccc(C(F)(F)F)c2)[nH]c1=O do in these assays?
CYP2C19 inh: inactive; Cav3 T inh: inactive; CYP2C9 act: inactive; CYP2C9 inhib: inactive; CYP2C19 act: inactive

How did COC(=O)C1(Cc2ccccc2)NC(c2ccccc2C)C2C(=O)N(c3ccc4c(c3)OCO4)C(=O)C21 (stereo not given) do in these assays?
Cav3 T inh: inactive

How did CC(C)Oc1ccc(NC(=O)c2ccncc2)cc1 do in these assays?
CYP2C19 inh: 86.6; Cav3 T inh: inactive; CYP2C9 act: inactive; CYP2C9 inhib: 89.8; CYP2C19 act: inactive

How did Cc1nn(-c2ccccc2)c2[nH]c(=O)c(CNCc3ccc4c(c3)OCO4)cc12 do in these assays?
CYP2C19 inh: inactive; Cav3 T inh: inactive; CYP2C9 act: inactive; CYP2C9 inhib: inactive; CYP2C19 act: inactive

What do the screens show for `C=CCn1c(O)c(N=NC(=O)CNC(=O)/C=C/c2ccco2)c2ccccc21`?
CYP2C19 inh: inactive; Cav3 T inh: inactive; CYP2C9 act: inactive; CYP2C9 inhib: 70.6; CYP2C19 act: inactive

What do the screens show for `COC(=O)CSc1nc2nc(C)c(Br)cc2[nH]1`?
CYP2C19 inh: inactive; Cav3 T inh: inactive; CYP2C9 act: inactive; CYP2C9 inhib: inactive; CYP2C19 act: inactive

What do the screens show for `Cc1ccc2c(c1)c1c3n2CCN(C(=O)CN2CCN(C)CC2)C3CCC1` (stereo not given)?
CYP2C19 inh: inactive; Cav3 T inh: inactive; CYP2C9 act: inactive; CYP2C9 inhib: inactive; CYP2C19 act: inactive

How did CC(=O)N1CCc2cc(Br)cc(S(=O)(=O)NCCN3CCCCC3C)c21 (stereo not given) do in these assays?
CYP2C19 inh: inactive; Cav3 T inh: inactive; CYP2C9 act: inactive; CYP2C9 inhib: inactive; CYP2C19 act: inactive

What do the screens show for `COc1ccc(S(=O)(=O)NCCSC(C)(C)C)cc1Cl`?
CYP2C19 inh: inactive; Cav3 T inh: inactive; CYP2C9 act: 2.9; CYP2C9 inhib: inactive; CYP2C19 act: inactive

What do the screens show for `CCOC(=O)C1CSC(CC(=O)Nc2ccc(Cl)cc2)C(=O)N1` (stereo not given)?
CYP2C19 inh: inactive; Cav3 T inh: inactive; CYP2C9 act: 2; CYP2C9 inhib: inactive; CYP2C19 act: inactive

What do the screens show for `CCOc1ccc(N(C(C)C(=O)N/N=C(\C)c2cccc(NC(=O)c3ccccc3)c2)S(C)(=O)=O)cc1` (stereo not given)?
CYP2C19 inh: 76; Cav3 T inh: -10; CYP2C9 act: inactive; CYP2C9 inhib: 69; CYP2C19 act: inactive

Results for Cn1nc(C(F)(F)F)c(/C=N/OC(=O)c2ccccc2Cl)c1SCc1ccc(Cl)cc1 ?
CYP2C19 inh: 54; Cav3 T inh: -5; CYP2C9 act: inactive; CYP2C9 inhib: 77; CYP2C19 act: inactive

How did Cc1ccn2cc(CNC(=O)c3ccc(Br)o3)nc2c1 do in these assays?
CYP2C19 inh: inactive; Cav3 T inh: inactive; CYP2C9 act: inactive; CYP2C9 inhib: inactive; CYP2C19 act: inactive

How did Nc1nnc(CC(c2ccccc2)c2ccccc2)s1 do in these assays?
CYP2C19 inh: 85; Cav3 T inh: inactive; CYP2C9 act: inactive; CYP2C9 inhib: inactive; CYP2C19 act: inactive

How did Cn1c(Cc2ccccc2)nnc1SCC(=O)c1ccc(Br)s1 do in these assays?
CYP2C19 inh: 75.3; Cav3 T inh: inactive; CYP2C9 act: inactive; CYP2C9 inhib: 69.6; CYP2C19 act: inactive

How did CN=C(Nc1ccc2c(c1)OCO2)SC1CC(=O)N(c2ccccc2)C1=O (stereo not given) do in these assays?
Cav3 T inh: inactive

Results for COc1ccc(-c2nc3c(c(=O)[nH]c(=O)n3Cc3ccccc3)n2C)cc1 ?
CYP2C19 inh: inactive; Cav3 T inh: inactive; CYP2C9 act: inactive; CYP2C9 inhib: inactive; CYP2C19 act: inactive

How did Cc1ccc(Cn2c(C3CCCN3c3nc(-c4ccc(F)cc4)cs3)nc3cc(C(F)(F)F)ccc32)cc1 (stereo not given) do in these assays?
Cav3 T inh: inactive

What do the screens show for `CSCCC(NC(=O)c1ccccc1)C(=O)OCC(=O)Nc1ccc(C)c(Cl)c1` (stereo not given)?
CYP2C19 inh: inactive; Cav3 T inh: inactive; CYP2C9 act: inactive; CYP2C9 inhib: 82; CYP2C19 act: inactive

How did CNCCC=C1c2ccccc2CCc2ccccc21 do in these assays?
Cav3 T inh: inactive
